Results on 25 compounds are retold here after PubChem BioAssay (NCI).

Where “and” joins values, the source holds several entries; their conditions need not be identical. Equal values may be shown once. This is part of a sample that, as a whole, favours compounds with a hit. Of some 83,000 tested, about 20% had one in any assay.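 The endpoint reported here, percent growth, reads 100 for growth as untreated, 0 for no net growth and -100 for all cells dead.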 Calls of active or inactive are those of the source. How the source made its calls: active means growth percent below 10; inactive means the rest.

The experiment relates to MDA-MB-468 breast. Kind of experiment: NCI-60 one-dose screen, 48 h (100 = growth as untreated, 0 = no growth, -100 = all killed). Particulars: 10 µM unless noted.
Regarding `Nc1cc(N)c(S(=O)(=O)O)cc1N=Nc1cc([N+](=O)[O-])ccc1O`, the growth is 102% (inactive).
Take `Nc1nc(Nc2ccccc2SSc2ccccc2Nc2nc(N)nc(-c3ccc(C(F)(F)F)cc3)n2)nc(-c2ccc(C(F)(F)F)cc2)n1`: the growth was 132% (inactive).
Take `Nc1nc(NC(=O)Nc2ccc(C(=O)O)cc2)nn1-c1ccc(S(N)(=O)=O)cc1`: the growth was 91.6% (inactive).
For the compound `CS(=O)(=O)c1ccc(-c2[nH]c3ccc(F)cc3c2/C=N/O)cc1`, the growth was 93.7% (inactive).
Turning to `OC(c1ccccc1)c1nnc(SCc2ccccc2)n1Cc1ccccc1` (stereo not given), the growth was 88.5% (inactive).
Regarding `Cc1nn(-c2ccc(Cl)cc2)c2nc3c(nc12)C(=O)c1ccccc1-3`, the growth is 49.2% (inactive).
In the case of `O=C1C=C(Cl)C(=O)c2ccccc21` it was -6.29% (active).
In the case of `COc1cc(C(=O)O)c(O)c(C(C)(C)C)c1` it was 100% (inactive); in that of `c1ccc(-c2nc3sc(-c4ccccc4)cn3n2)cc1`, 85.2% (inactive); in that of `CC1(C)CC2=C3C=C[C@@H]4[C@@]5(C)CCC(=O)C(C)(C)[C@@H]5CC[C@@]4(C)[C@]3(C)CC[C@@]2(C(=O)O)CC1=O`, 74.2% (inactive).
Turning to `CC(=O)O[C@H]1CC[C@]2(C)[C@H]3CC=C4[C@@H]5CC(C)(C)CC[C@]5(C(=O)NCCNCCN)CC[C@@]4(C)[C@]3(C)CC[C@H]2C1(C)C`, the growth is -78.2% (active).
Consider `Nc1[nH][nH]c(=O)c1N=Nc1ccccc1`, for which the growth was 105% (inactive) and 98.5% (inactive).
As for `O=C(NNC(=O)N1c2ccccc2C=Cc2ccccc21)c1ccccc1`, the growth is 98.9% (inactive).
In the case of `COc1ccc(/C=C/C(=O)c2ccc(B(O)O)cc2)cc1O` it was 66.8% (inactive).
The result for `C=C1CC[C@@H]2C(C)(C)[C@H](O)CC[C@@]2(C)[C@@H]1COc1ccc2ccc(=O)oc2c1` reads 44.1% (inactive); that for `O=C1Nc2ccccc2/C1=C\c1nc(-c2ccccc2F)n2ccccc12`, 8.76% (active).
In the case of `CC(C)NC(=O)c1cc(-c2ccc(NC(=O)Nc3ccc(F)cc3)cc2)nc2cccnc12` it was 88.9% (inactive); in that of `CN1CCN(c2nc(-c3ccncc3)nc3sc4c(c23)CCCCCC4)CC1`, 62.7% (inactive); in that of `OC1(c2ccc(Cl)c(C(F)(F)F)c2)CCN(CCCC(c2ccc(F)cc2)c2ccc(F)cc2)CC1`, -86% (active).
Take `COc1ccc2[nH]c(=O)c3c4ccccc4cn3c2c1`: the growth was 38% (inactive).
Turning to `COc1ccc2c(CCCC(c3ccccc3)c3ccccc3)c3[n+](cc2c1OC)CCc1cc2c(cc1-3)OCO2`, the growth was -73% (active).
For the compound `N#CC1=C(N)Oc2nc[nH]c(=O)c2C1c1cccs1` (stereo not given), the growth was 99.3% (inactive).
Regarding `O=[N+]([O-])c1ccccc1/C=N\NC(=S)N/N=C/c1ccccc1[N+](=O)[O-]`, the growth was 30.7% (inactive).
In the case of `CCn1c(SCC(=O)Nc2cccc(C(=O)/C=C/c3ccc(C)cc3)c2)nc2ccccc2c1=O` it was 58.7% (inactive); in that of `CN(C)c1ccc(/C=C(\C#N)c2ccccc2)cc1`, 4.19% (active) and -2.35% (active) and 4.76% (active).
